Species: Homo sapiens
Assay: To identify inhibition of the IFN signalling (Jak-Stat) pathway via expression of an eGFP reporter gene under the control of an IFN-stimulated response element (ISRE) containing MxA promoter.
Format: functional
Design: scale not given: direction of the effect not stated beside the values
Conditions: 30 µM

Row | SMILES | Percent Effect [%]
1 | COc1ccc(CCN2CCCC(CN(C)Cc3ccc(C)o3)C2)cc1 (centres undefined) | 11.1
2 | CC(C)(C(=O)NCC(N)=O)c1ccccc1F | -3.33
3 | COc1cc(C)c(C(C)NC(=O)Nc2nnc(C)s2)cc1OC (centres undefined) | 11.2
4 | Cc1ccc(CN2CC[C@H]3[C@@H]2CCC(=O)N3CCN2CCCC2)s1 | 7.46
5 | CS(=O)(=O)NC[C@@H]1OC[C@H]2CN(C(=O)c3ccc[nH]3)CC[C@H]21 | -0.978
6 | CC(C)OCCCNC(=O)CN1CCC(N2CCN(C)C2=O)CC1 | -2.11
7 | O=C(Cn1nc(-c2ccc(F)cc2)oc1=O)Nc1ccccc1 | 7.21
8 | CNS(=O)(=O)c1cccc(C(C)NCc2nccn2C(C)C)c1 (centres undefined) | 10.9
9 | Cc1cc(C)n(CC2CCCN2C(=O)c2cccc3[nH]ncc23)n1 (centres undefined) | 7.84
10 | CC1CCCN(Cc2c(C3CCOCC3)[nH]c3ncccc23)C1 (centres undefined) | 11
11 | CCCc1nc(CN2CCOC(CNc3cccnn3)C2)cs1 (centres undefined) | 7.16
12 | CN(C)C(=O)C1CN(Cc2c[nH]cn2)CCN(C2CCOCC2)C1 (centres undefined) | 15.9
13 | CC(Oc1ccccc1C(F)(F)F)C(=O)NCC(N)=O (centres undefined) | -26.2
14 | CCn1cc(CN(C)S(=O)(=O)c2ccc(Cl)cc2)cn1 | 15
15 | Cc1cnn(CC2CCCCN2C(=O)CN(C)C2CC2)c1 (centres undefined) | -1.15
16 | Cc1ccc(NC2CCN(C(=O)Cc3cccc(F)c3)CC2)nn1 | 6.31
17 | O=C(NCCCN1CCOCC1)c1cc(-c2ccco2)[nH]n1 | 0.231
18 | CCc1ccc(S(=O)(=O)Nc2cc(C(=O)O)c(F)cc2F)s1 | 4.81
19 | O=C(Nc1ccc(F)cc1)N1C[C@H]2CC[C@@H]1CN(Cc1cccnc1)C2 | 9.03
20 | CCC(C)NC(=O)Nc1ccc(CN2CCOC2=O)cc1 (centres undefined) | 21

Row | SMILES | Percent Effect [%]
21 | Cc1cnc2c(S(=O)(=O)NCC3CCS(=O)(=O)C3)cccc2c1 (centres undefined) | 7.48
22 | Cn1ncc2c(=O)[nH]c(CN3CCCC3CC3CCCCC3)nc21 (centres undefined) | 17.1
23 | COc1cc(CNC(=O)c2c(C)noc2C(C)C)ccn1 | 9.63
24 | Cc1nc(C)n(CC2CN(CCc3ccncc3)CCO2)n1 (centres undefined) | 16.9
25 | Nc1cc2c(nn1)CCN(C(=O)c1cccc3c1OCCO3)C2 | 10.7
26 | COc1cccc(CN2CCCCCC2c2cccs2)c1O (centres undefined) | 21.7
27 | CC(C)c1cc(NC(=O)CN2CCc3ccccc3C2)on1 | 14.1
28 | Cc1cc(C[C@@H]2COC[C@H]2NCc2ccc(Br)s2)on1 | 31.8
29 | Cn1nc(C2CN(C(=O)c3cscn3)C2)c2nccnc21 | 8.4
30 | Cc1cc(C)n(CC(=O)N2CCC(NS(=O)(=O)c3ccccc3)CC2)n1 | 15.1
31 | Cc1ccccc1C(=O)CN1C(=O)c2ccccc2CS1(=O)=O | 18.7
32 | CCCS(=O)(=O)N1CCC(NC(=O)c2ccc(Cl)s2)CC1 | -1.58
33 | COCC(c1cccc(C(F)(F)F)c1)N(C)C(=O)c1cc(C)n[nH]1 (centres undefined) | 0.723
34 | Cc1nn(C)c(C)c1CCC(=O)N1CCCC1Cn1cccn1 (centres undefined) | -0.691
35 | CN(Cc1ccc(F)cc1)C(=O)NCc1nnc2n1CCCCC2 | 15.3
36 | Cc1cc(CN2CCN(C(=O)NCc3nc(C)cs3)CC2)on1 | -12.4
37 | COCCOc1ccc(NC(=O)C2CC(=O)N(C)C2)cn1 (centres undefined) | 23.3
38 | Cc1cnn(CC2CCCN2C(=O)CCc2nc3ccccc3[nH]2)c1 (centres undefined) | -14.8
39 | CCN(CC)C(=O)c1ccc(-c2ccsc2)nc1C | -1.98
